Here are results for 89 molecules from PubChem BioAssay AID540333 (Southern Research Specialized Biocontainment Screening …, 2011).

Among all 10,000 compounds or so, about 320 (3.2%) were called active. The list comes from a sample in which actives are over-represented; it also holds similar structures and randomly drawn compounds. Unmarked numbers belong to inactive results. No stated cut-off is given here; in the data, active means CPE inhibition mostly above about 9.1% (no sharp cut-off); inactive means mostly below about 7.2%.

A short description of this assay: Dengue virus cytopathic effect inhibitors, cell-based, CPE readout, HTS (AID 540333). The settings on record: Dengue virus CPE inhibition in host cells, at 20 µM; stronger effect = higher value.
For the molecule `O=C(NNS(=O)(=O)c1ccc2ccccc2c1)NC1CCCCC1`, the CPE inhibition result is “inactive”.
For `Cc1ccc(SCC(=O)NCc2ccncc2)cc1` the value was “inactive”; for `Cc1csc(NC(=O)[C@@H](NC(=O)c2ccccc2)C(C)C)n1`, 0.86%.
Then `O=C([O-])c1ccc(-[n+]2c(-c3ccccc3)cc(-c3ccccc3)cc2-c2ccccc2)cc1`, with 10.2% (active); and `O=C(NCCc1nc2ccccc2[nH]1)c1ccc(Cl)c([N+](=O)[O-])c1`, with 0.05%.
Then `CC(CCc1ccccc1)NC(=O)Cc1ccccc1` (centres undefined), with “inactive”.
Turning to `O=C(NC1CCCc2ccccc21)c1ccc(Br)cc1` (centres undefined), the CPE inhibition is 3.09%.
As to `Cc1ccc(NC(=O)CSc2ncnc3ccccc23)cc1S(=O)(=O)N1CCCCC1`, the CPE inhibition was 2.42%.
As to `O=C(C[n+]1cc(-c2ccccc2)n2c1CCC2)N1c2ccccc2Sc2ccccc21`, the CPE inhibition was 2.94%.
Consider `O=C(CCC(=O)N1CCN(S(=O)(=O)c2ccc(Cl)cc2)CC1)Nc1ccc2ccccc2c1`, for which the CPE inhibition was 11% (active).
As for `CNC(=S)Nc1cc(Cl)ccc1Oc1ccccc1`, the CPE inhibition was 0.98%.
As for `COc1cc(C(=O)NC(=S)N(CCc2ccccc2)CCc2ccccc2)cc(OC)c1OC`, the CPE inhibition entry is “inactive”.
For `COc1ccccc1C(NC(=O)C1CCCCC1)c1c(O)ccc2ccccc12` (centres undefined) the value was 0.755%; for `Cc1cccc(N2C(=O)C(Cc3ccccc3)NC2=S)c1` (centres undefined), “inactive”; for `O=[n+]1cc(-c2ccccc2)n([O-])c2c1CCCCC2`, 0.81%.
With `O=C(/C=C/c1cccc(Cl)c1)NCc1ccncc1`, the CPE inhibition is 0.12%.
For `CC(C)(C)c1ccc(C(=O)N2CCC(=O)N(C(CO)Cc3ccccc3)CC2)cc1` (centres undefined) the value was “inactive”; for `CNC(=O)/C(C#N)=C/c1c(N(Cc2ccccc2)Cc2ccccc2)nc2ccccn2c1=O`, 14.1% (active).
As for `CCOC(=O)c1c(C)[nH]c(C(=O)/C(C#N)=C/c2ccc(OCC)cc2)c1C`, the CPE inhibition is 0.085%.
For `COCCn1c(=NC(=O)c2nc3ccccc3s2)sc2cc(S(C)(=O)=O)ccc21` the value was 6.63%.
Regarding `CCOC(=O)c1c(NC(=O)COC(=O)c2ccccn2)sc2c1CCC2`, the CPE inhibition entry is “inactive”.
As for `CN(/N=C/c1cc([N+](=O)[O-])ccc1O)c1ccccc1`, the CPE inhibition is 1.04%.
For `COc1ccc([C@H]2CC(=O)C=C(c3cccc(OC)c3)C2)cc1` the value was “inactive”.
Then `O=C(CNC(=O)C12CC3CC(CC(C3)C1)C2)N1CCN(S(=O)(=O)/C=C/c2ccccc2)CC1`, with 0.155%; and `CC(Sc1nnc(-c2ccccc2)c(-c2ccccc2)n1)C(=O)Nc1ncc(Cl)cc1Cl` (centres undefined), with 0.725%; and `Cc1ccc2[nH]c(=O)c(CN(Cc3cccs3)C(=S)NCc3ccco3)cc2c1`, with 5.92%.
`COc1ccccc1OCCn1cc(/C=C(\C#N)C(=O)NCc2cccs2)c2ccccc21`: the CPE inhibition is 2.51%.
For `Cc1ccc(OCC(=O)Nc2ccccc2Sc2ccc(Cl)cc2)c([N+](=O)[O-])n1` the value was 13.9% (active).
Then `COc1ccccc1NC(c1cccnc1)c1ccc2cccnc2c1O` (centres undefined), with 0.795%; and `NS(=O)(=O)c1ccc(NC(=S)N2CCN(c3cccc(Cl)c3)CC2)cc1`, with 1.62%.
Then `CC(C)C(=O)NCCc1c[nH]c2ccccc12`, with 0.48%; and `Cc1ccc(NC(=O)COC(=O)c2ccccc2Nc2ccccc2)cc1`, with 1.36%; and `CCOc1cc(C2Nc3ccccc3C(=O)N2c2ccccc2)c(Br)cc1OCC(=O)O` (centres undefined), with “inactive”.
Consider `CCc1cccc(CC)c1NC(=O)C1CN(S(=O)(=O)c2ccccc2)CCN1S(=O)(=O)c1ccccc1` (centres undefined), for which the CPE inhibition is 1.21%.
`COc1ccc(NS(=O)(=O)c2ccc(N3CCOCC3)c(NC(=O)c3ccc(OC)cc3)c2)cc1`: the CPE inhibition entry was “inactive”.
`O=C(N/N=C\c1ccc(-c2ccccc2[N+](=O)[O-])o1)C1COc2ccccc2O1` (centres undefined): the CPE inhibition is 0.26%.
For `COc1cc(C2Nc3ccccc3C(=O)N2c2ccccc2)c(Br)cc1OCC(=O)O` (centres undefined) the value was “inactive”; for `Cc1ccc(COc2cccc3c2CCN(Cc2ccc(F)cc2)C3=O)cc1`, 23% (active).
`CC(C)(C)c1nnc(N/N=C/c2ccc(Br)cc2)n(N)c1=O`: the CPE inhibition is 27.6% (active).
Then `CCOC(=O)c1cc(-c2ccccc2)sc1NC(=O)CC`, with “inactive”; and `CC(=O)N1N=C(c2ccccc2)CC1c1cn(Cc2ccccc2)c2ccccc12` (centres undefined), with 6.58%; and `O=C(/C(=C\c1ccccc1)c1nc2ccccc2[nH]1)c1ccc(Cl)cc1`, with “inactive”.
For the molecule `O=C(c1cc([N+](=O)[O-])ccc1N1CCCCC1)N1CCCC1`, the CPE inhibition was 0.545%.
For `O=C(CNC(=O)c1ccc2ccccc2c1)OCC(=O)N1CCN(S(=O)(=O)c2ccc3ccccc3c2)CC1` the value was “inactive”; for `Cc1ccc(NCc2nc3ccccc3n2CCOc2ccccc2)cc1`, 14.9% (active).
`O=C(Cc1ccccc1)Nc1cc(Cl)ccc1Sc1ccccc1`: the CPE inhibition was 0.52%.
For `Cc1ccc(S(=O)(=O)N(C)Cc2ccc(C(=O)N/N=C/c3ccc(OC(F)F)cc3OC(F)F)cc2)cc1` the value was 2.12%; for `COC(=O)c1cc(NC(=S)NCc2ccc(Cl)cc2)cc(C(=O)OC)c1`, 13.6% (active).
For `O=C(COC(=O)c1ccccc1-c1nc2ccccc2s1)NC1CCS(=O)(=O)C1` (centres undefined), the CPE inhibition entry is “inactive”.
Take `CCCCCCCCNC(=O)/C(C#N)=C/c1ccc(SC)cc1`: the CPE inhibition is 0.185%.
For `Cc1cc(C(=O)N/N=C/c2cc(Br)cc([N+](=O)[O-])c2O)c2ccccc2n1` the value was 0.34%; for `O=C(CNC(c1ccccc1)c1ccccc1)Nc1ccccc1-c1ccccc1`, 25.7% (active); for `Cc1nn(-c2ccccc2)c(N)c1C(O)(C(F)(F)F)C(F)(F)F`, 0.32%.
Then `CCCCOC(=O)c1ccc(NC(c2ccc(C)cc2)P(=O)(OC)OC)cc1` (centres undefined), with 41.4% (active); and `C=CCNC(=O)c1c(CSc2ccc(Cl)cc2)noc1C(=O)NCCC`, with 0.85%; and `CCOP(=O)(OCC)C(Nc1ccccc1)c1cc(OC)ccc1OC` (centres undefined), with “inactive”.
For `COc1ccc(NC(=O)Nc2cccc([N+](=O)[O-])c2)cc1Cl`, the CPE inhibition is 0.865%.
As for `O=C(Nc1nc2ccccc2s1)c1cc(-c2ccco2)nc2ccccc12`, the CPE inhibition is 5.33%.
For `CCc1nc2c(c(=O)c3ccccc3n2C)c(=O)n1C1CCCCCC1` the value was 13.5% (active).
Regarding `CCCCNC(=O)CCCCC(=O)N/N=C/c1cccc(Cl)c1`, the CPE inhibition is 0.96%.
In the case of `N#CC1=C(N)Oc2cc(O)c(C=Nc3ccccc3)cc2C1c1ccccc1` (centres undefined), the CPE inhibition was 5.12%.
Take `Cc1cccc(-c2nc(Nc3ccc(N4CCOCC4)cc3)c3ccccc3n2)c1`: the CPE inhibition entry was “inactive”.
Then `COc1cc2c(cc1OC)CN(C(=S)Nc1c(C)cccc1C)CC2`, with “inactive”; and `CCSc1nnc(CNC(=O)C23CC4CC(CC(C4)C2)C3)n1Cc1ccccc1`, with 0.79%.
Turning to `Clc1ccc(-n2nnnc2CN2CCOCC2)cc1Cl`, the CPE inhibition is 0.27%.
For `Cc1ccc(N/N=C(\C#N)C(N)=S)c(C)c1` the value was 4.94%; for `Cc1cccc(NC(=O)CN2C(=O)N/C(=C/c3cc(C)n(-c4ccncc4)c3C)C2=O)c1`, “inactive”.
For `CC(C(=O)Nc1sc2c(c1C(=O)NCC1CCCO1)CCC2)N1C(=O)c2ccccc2C1=O` (centres undefined) the value was “inactive”.
Then `COC(=O)Cc1ccc(NC(=S)N2CCN(c3cccc(O)c3)CC2)cc1`, with 0.105%; and `O=C(COC(=O)/C(=C/c1cccs1)c1cccs1)NC(c1ccccc1)c1ccccc1`, with 17.2% (active); and `O=C(Nc1nc(-c2ccc(-c3ccccc3)cc2)cs1)C1=COCCO1`, with 1.39%.
As to `CN1CCN(C(=O)c2cnn3c(C(F)(F)F)cc(-c4cccs4)nc23)CC1`, the CPE inhibition entry is “inactive”.
For `O=C(NCCc1ccccc1)C(=O)Nc1nccs1`, the CPE inhibition is 0.515%.
Then `CN(c1ccccc1)S(=O)(=O)c1cccc(NC(=O)CSc2nncn2C)c1`, with 0.35%; and `CCOC(=O)c1c(NC(=S)Nc2ccc(OC)cc2)sc2c1CCC2`, with “inactive”.
For `Cc1ccc(S(=O)(=O)N(CC(=O)Nc2ccccc2-c2ccccc2)c2ccc(C)cc2C)cc1` the value was 10.8%.
Then `Cc1cc(C)c(S(=O)(=O)Nc2ccccc2-c2ccccc2)c(C)c1`, with 20.4% (active); and `C/C(=N\Nc1ncc(Cl)cc1Cl)c1ccc(S(=O)(=O)NCc2ccco2)cc1`, with “inactive”.
As for `CC(C)(C)c1ccc(S(=O)(=O)N2CCCCC2)cc1`, the CPE inhibition was 9.75% (active).
For `Cc1ccc(S(=O)(=O)Nc2cccc3c2CCCC3)cc1` the value was 0.255%.
As to `COc1ccc(N=Cc2cc3c(cc2O)OC(N)=C(C#N)C3c2ccccc2)cc1` (centres undefined), the CPE inhibition was 13.1% (active).
As to `CC1(C(=O)NC(=S)N(Cc2ccccc2)c2ccccn2)CC1(Cl)Cl` (centres undefined), the CPE inhibition is 0.075%.
Then `COCCCNC(=S)NC1CCCCC1`, with “inactive”; and `COc1cccc(/C=C(/C#N)c2ccc(F)cc2)c1OCc1cccc(C(=O)O)c1`, with “inactive”; and `CCOC(=O)c1cccc(S(=O)(=O)N2CCCC2)c1`, with 0.06%.
With `Oc1cccc(/C=N/Nc2ncnc3c2ncn3Cc2ccccc2)c1`, the CPE inhibition result was “inactive”.
For `Cc1cccc(/C=N/Nc2cc(N3CCOCC3)nc(N3CCOCC3)n2)c1` the value was “inactive”; for `CC(=O)c1ccc(NC(=O)c2cc(Cl)sc2Cl)cc1`, 0.185%; for `O=C(NNc1nc(-c2ccc(Cl)cc2)cs1)c1ccco1`, “inactive”.
